Test results as given in article PMC6602471.
The full ranking holds about 1,300 sequences; the median of “log fluorescence intensity” is about 8.3, and the highest 2% start at about 12. Many of the other results were omitted from the sample, so the highest values are more common in it than they were.

Biological target: T1, ETS1 (Homo sapiens, UniProt P14921 1-441)
T1 sequence: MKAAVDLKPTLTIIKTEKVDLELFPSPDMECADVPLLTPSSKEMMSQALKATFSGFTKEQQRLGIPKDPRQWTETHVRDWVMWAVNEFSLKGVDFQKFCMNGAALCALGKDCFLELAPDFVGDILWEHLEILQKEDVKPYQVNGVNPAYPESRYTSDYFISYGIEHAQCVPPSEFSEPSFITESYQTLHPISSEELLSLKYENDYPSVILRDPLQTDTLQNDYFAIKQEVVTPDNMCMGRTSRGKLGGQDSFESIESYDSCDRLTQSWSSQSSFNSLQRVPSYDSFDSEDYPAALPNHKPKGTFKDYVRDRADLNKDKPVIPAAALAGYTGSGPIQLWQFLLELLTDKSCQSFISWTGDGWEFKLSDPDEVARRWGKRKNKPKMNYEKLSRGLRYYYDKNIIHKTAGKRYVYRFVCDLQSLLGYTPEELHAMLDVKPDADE
Assay: custom PBM; custom protein-binding microarray; buffer, salt, pH and temperature not stated; high values mean tight binding
Settings: dsDNA, one strand shown

Going from “TGTCGGGTAAGGGAATGTAGATCACGTGAATGTAAAGTCTTGATTCGCTTGACGCTGCTG” to “CTGGGACTTGACCCAACTCTGCCACGTGGGTCGATTGTCTTGATTCGCTTGACGCTGCTG”, the binding signal falls from 8.34 log fluorescence intensity to 8.33 log fluorescence intensity.

First: GTCTATAGGATCCCATCCAACACACGTGTTAAAATGGTCTTGATTCGCTTGACGCTGCTG
Second: GCTGCTGCGGTGCATACCCCACCGGATGTGTCCCCGGTCTTGATTCGCTTGACGCTGCTG
The binding signal of the first is lower: 8.42 log fluorescence intensity for the first, 9.62 log fluorescence intensity for the second.

Going from “GCTGCAGCGGTGCATACCCCACCGGATGTGACCCCGGTCTTGATTCGCTTGACGCTGCTG” to “CAGCATAGGACTTCTTCACTGAAGCAATTGATAACCGTCTTGATTCGCTTGACGCTGCTG”, the binding signal falls from 10.4 log fluorescence intensity to 8.32 log fluorescence intensity.

Going from “GCTGCTGCGGTGCATACCCCCCCGGATGTGACCCCGGTCTTGATTCGCTTGACGCTGCTG” to “CGGAAGTGTCGTAGACGTCGGATATCCGGTTCTTCTGTCTTGATTCGCTTGACGCTGCTG”, the binding signal rises from 8.71 log fluorescence intensity to 11.7 log fluorescence intensity.

First: CAGCATAGGACTTCTTCCCTGAAGGAATTGATAACCGTCTTGATTCGCTTGACGCTGCTG
Second: CGGAAGTGTCGTAAACGTCGGATATCCAGTTCTTCTGTCTTGATTCGCTTGACGCTGCTG
The binding signal of the first is lower: 8.32 log fluorescence intensity for the first, 8.64 log fluorescence intensity for the second.

First: CACTGACTTATATATGCGAATGCACATGAATAGACCGTCTTGATTCGCTTGACGCTGCTG
Second: GCTGCTGCGGTGCACACCCCACCGGATGTGACCCCGGTCTTGATTCGCTTGACGCTGCTG
The binding signal of the first is lower: 8.35 log fluorescence intensity for the first, 10.3 log fluorescence intensity for the second.

First: ACTGCTGCGGTGCATACCCCACCGGATGTGACCCCGGTCTTGATTCGCTTGACGCTGCTG
Second: TAAAGGGAAGACGGCTGTGGTAGTTCCGGGTATTAAGTCTTGATTCGCTTGACGCTGCTG
The binding signal of the first is higher: 10.4 log fluorescence intensity for the first, 8.35 log fluorescence intensity for the second.

First: TAAAGGTAAGACGGTTGTGGTAGTTCCGGGTATTAAGTCTTGATTCGCTTGACGCTGCTG
Second: GGAAAAAGGCCCAGGGTAACACCGGAAGTGGGGTTAGTCTTGATTCGCTTGACGCTGCTG
The binding signal of the first is lower: 8.54 log fluorescence intensity for the first, 12 log fluorescence intensity for the second.

Compared with “TAAAGGCAAGACGGTTGTGGTAGTTCCGGGTATTAAGTCTTGATTCGCTTGACGCTGCTG”, “GCTGCTGTGGTGCATACCCCACCGGATGTGACCCCGGTCTTGATTCGCTTGACGCTGCTG” is higher in binding signal: 8.32 log fluorescence intensity for the first, 10.3 log fluorescence intensity for the second.

Compared with “GGAACAAGGCCCAGGGTAACACCGGAAGTGGGCTTAGTCTTGATTCGCTTGACGCTGCTG”, “CGGAAGAGTCGTAAACGTCGGATATCCGGTTCTTCTGTCTTGATTCGCTTGACGCTGCTG” is lower in binding signal: 11.9 log fluorescence intensity for the first, 11.8 log fluorescence intensity for the second.

Going from “GGAAAAACGCCCAGGGTAACACCGGAAGTGGGCTTAGTCTTGATTCGCTTGACGCTGCTG” to “GCTGCTGCTGTGCATACCCCACCGGATGTGACCCCGGTCTTGATTCGCTTGACGCTGCTG”, the binding signal falls from 12.1 log fluorescence intensity to 9.42 log fluorescence intensity.

Compared with “GGAAAAAGGCCCAGGGTAAGACCGGAAGTGGGCTTAGTCTTGATTCGCTTGACGCTGCTG”, “TAAAGGGAAGACGGTTGTGGTAGTTACGGGTATTAAGTCTTGATTCGCTTGACGCTGCTG” is lower in binding signal: 12 log fluorescence intensity for the first, 8.37 log fluorescence intensity for the second.

Compared with “TGTCGGGTAAGGGCATGTAGATCACGTGAATGAAAAGTCTTGATTCGCTTGACGCTGCTG”, “GGAAAAAGGCCCAGGGTATCACCGGAAGTGGGCTTAGTCTTGATTCGCTTGACGCTGCTG” is higher in binding signal: 8.41 log fluorescence intensity for the first, 11.4 log fluorescence intensity for the second.

Going from “TACTGACTTATAGATGCGAATGCACATGAATAGACCGTCTTGATTCGCTTGACGCTGCTG” to “TAAAGGGAAGACGGTTCTGGTAGTTCCGGGTATTAAGTCTTGATTCGCTTGACGCTGCTG”, the binding signal rises from 8.45 log fluorescence intensity to 8.63 log fluorescence intensity.

First: CAGCATAGGACTTCTTCCCTGAAGCAATTGATAACGGTCTTGATTCGCTTGACGCTGCTG
Second: CGGAAGTGTCGTAAACGTCGGATATCGGGTTCTTCTGTCTTGATTCGCTTGACGCTGCTG
The binding signal of the first is lower: 8.34 log fluorescence intensity for the first, 8.65 log fluorescence intensity for the second.

Compared with “GGGTATAGGATCCCATCCAACACACGTGTTAAAATGGTCTTGATTCGCTTGACGCTGCTG”, “GTGTATAGGATCCCATCCAACACACGCGTTAAAATGGTCTTGATTCGCTTGACGCTGCTG” is lower in binding signal: 8.44 log fluorescence intensity for the first, 8.37 log fluorescence intensity for the second.

Compared with “CGGAAGTGTCGTAAACGTCGGATATCCGGTTCTCCTGTCTTGATTCGCTTGACGCTGCTG”, “GCTGCTGCGGTGCATACCCCAGCGGATGTGACCCCGGTCTTGATTCGCTTGACGCTGCTG” is lower in binding signal: 11.8 log fluorescence intensity for the first, 8.5 log fluorescence intensity for the second.

Compared with “GGAAAAAGGCCCAGCGTAACACCGGAAGTGGGCTTAGTCTTGATTCGCTTGACGCTGCTG”, “TAAAGGGAAGACTGTTGTGGTAGTTCCGGGTATTAAGTCTTGATTCGCTTGACGCTGCTG” is lower in binding signal: 11.9 log fluorescence intensity for the first, 8.36 log fluorescence intensity for the second.

Compared with “TAAAGGGAAGACGGTTGTGGTAGTTCCGGTTATTAAGTCTTGATTCGCTTGACGCTGCTG”, “TAAAGGGAAGACGGTTGTGGTAGTTCCGGGCATTAAGTCTTGATTCGCTTGACGCTGCTG” is lower in binding signal: 9.95 log fluorescence intensity for the first, 8.59 log fluorescence intensity for the second.

Compared with “CGGAAGTGTCGTAAACGTCGGATATCTGGTTCTTCTGTCTTGATTCGCTTGACGCTGCTG”, “GCTGCTACGGTGCATACCCCACCGGATGTGACCCCGGTCTTGATTCGCTTGACGCTGCTG” is higher in binding signal: 8.37 log fluorescence intensity for the first, 10.3 log fluorescence intensity for the second.

“CGGAAGTGTCGTAAACGTCGGATATCCGGTTATTCTGTCTTGATTCGCTTGACGCTGCTG” was tested, and the binding signal was 12.1 log fluorescence intensity.
